# Screens (PubChem BioAssay)
# CHO-K1 Ca ag: nonselective activator or artifact in parental CHO-K1 cells; AID 602248; activation, % at 3 µM; 360,000 compounds, 0.48% hits; Fluo-8 calcium fluorescence; scaled to maximal ATP response, vehicle zero; in the data active = activation above about 15%;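 note: untransfected CHO-K1 host cells lacking M1 receptor as counterscreen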
# M1 PAM parental: counter-screen for M1 PAMs: effect in parental CHO-K1 cells; ATP EC20, Fluo-8 calcium fluorescence; 0% at ATP EC20, 100% at ATP max; activation, % at 3 µM; 360,000 compounds, 0.02% hits; AID 602247;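 active = activation above the run cutoff, the mean activation of all test compounds plus 3 SD, cut at about 40% in these data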;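 note: peak over basal fluorescence ratio in a 140 s read after ATP addition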
# CHO-K1 Ca antag: nonselective inhibitor or artifact in parental CHO-K1 cells; ATP-induced calcium, Fluo-8 fluorescence; inhibition, % at 3 µM; 360,000 compounds, 0.6% hits;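 active = inhibition above a per-plate cutoff, the plate's mean sample inhibition plus 3 SD, cut at about 24% in these data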;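 note: 0% = DMSO plus EC80 ATP and 100% = DMSO alone without ATP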
# M1 antag: antagonists of human M1 muscarinic receptor; P11229; CHO-K1 hM1, Fluo-8 calcium fluorescence, ACh EC80 antagonist; inhibition, % at 3 µM; 360,000 compounds, 1.3% hits; AID 588852;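 active = percent inhibition above its own plate's cutoff, namely the mean of that plate's compound wells plus 3 SD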;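 note: peak over basal fluorescence ratio during 140 s after agonist addition; 0% = ACh EC80 plus DMSO and 100% = DMSO alone without agonist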
# Target sequence (P11229 whole entry, looked up): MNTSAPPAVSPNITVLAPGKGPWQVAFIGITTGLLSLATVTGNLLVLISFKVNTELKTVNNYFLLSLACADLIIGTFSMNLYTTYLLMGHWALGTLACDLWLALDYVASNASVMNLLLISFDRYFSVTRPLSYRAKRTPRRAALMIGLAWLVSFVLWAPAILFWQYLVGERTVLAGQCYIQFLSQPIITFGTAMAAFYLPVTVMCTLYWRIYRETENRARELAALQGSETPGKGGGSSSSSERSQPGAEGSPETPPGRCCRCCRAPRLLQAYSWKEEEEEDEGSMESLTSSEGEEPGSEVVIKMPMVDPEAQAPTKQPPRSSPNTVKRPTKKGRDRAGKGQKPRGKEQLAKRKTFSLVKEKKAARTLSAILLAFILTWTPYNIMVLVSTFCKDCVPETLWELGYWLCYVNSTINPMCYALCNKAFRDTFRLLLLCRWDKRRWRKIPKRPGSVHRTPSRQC
# CHRM1 agonist: human M1 muscarinic receptor agonism | CHO-K1 hM1, Fluo-8 calcium fluorescence, agonist mode; 0% DMSO, 100% acetylcholine EC100 | 360,000 compounds, 0.33% hits | AID 588814 | P11229 | activation, % at 3 µM;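 active = activation above the run's mean compound activation plus 3 SD, cut at about 16% in these data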;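 note: peak over basal fluorescence ratio within a 140 s kinetic read after compound addition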
# M1 PAM: human CHRM1 positive allosteric modulation; activation, % at 3 µM; CHO-K1 hM1, Fluo-8 calcium fluorescence, ACh EC20; 0% = ACh EC20, 100% = maximal ACh; P11229; 360,000 compounds, 0.088% hits; AID 588819; in the data active = activation above about 19%, passing the limit was not always enough
# * marks the source's active call; other numbers are inactive results; x = no result shown. Rows were chosen to be rich in hits. Some 2.3% of all compounds tested hit in one or more screens of this group.
SMILES,CHO-K1 Ca ag,M1 PAM parental,CHO-K1 Ca antag,M1 antag,CHRM1 agonist,M1 PAM
COc1ccccc1N1CCN(c2ccc3c(c2)S(=O)(=O)c2cccc(C(=O)NCc4cccc(F)c4)c2C3=O)CC1,3,-2,-5,19,-1,-11
Cc1ccc(S(=O)(=O)N(CC(=O)N/N=C/c2cccc(Cl)c2)c2cccc3cccnc23)cc1,0,-10,24*,-3,-3,-5
CCN(C[C@H]1N[C@@](C)(C(=O)OC)[C@H]2C(=O)N(C)C(=O)[C@@H]12)C(=O)c1ccc(C(C)(C)C)cc1,0,10,-7,2,-3,-1
NC(=O)c1nsc(C(=O)N(c2ccccc2F)C(C(=O)NCc2ccc(F)cc2)c2ccc(O)cc2)c1N (stereo not drawn),8,5,4,37*,-1,-20
CCCCOc1ccc(Br)cc1/C(C)=N/NC1=NCCN1,1,8,2,73*,-4,-22
O=C(Cc1ccccc1)Nc1ccc(NC(=O)c2ccco2)nc1,0,-4,25*,-9,0,14
Cc1nn(C(=O)c2cccc([N+](=O)[O-])c2)c(C)c1Sc1ccccc1,-1,-8,26*,15,-4,-1
CCCCCOc1ccc(/C(C)=N/NC2=NCCN2)cc1,0,5,-6,-12,-4,7
O=C(NCc1ccncc1)C(=O)NCC1OCCN1S(=O)(=O)c1cc(F)ccc1F (stereo not drawn),0,21,-7,-10,-5,2
C=CCc1cc(Cl)ccc1OCCCNCCO,2,4,3,-2,-12,-2
Cc1nn(CC(=O)NCc2ccc(C(=O)O)cc2)c(C)c1[N+](=O)[O-],2,-15,24*,-3,-1,-8
COc1ccc(CCNS(=O)(=O)c2ccc(Br)cc2)cc1,2,12,-11,-11,-2,6
COCCCNc1nc(N)c([N+](=O)[O-])c(NCc2ccccc2)n1,4,9,-19,3,2,-3
CCC1CCCCN1CCCNC(=O)Cn1nc(C)n2nc(-c3ccccc3)cc2c1=O (stereo not drawn),0,4,-15,-13,-14,2
Oc1ccccc1N=N/C(=N/Nc1ccccc1O)c1ccccc1,0,17,-13,2,-5,-1
COc1ccc(N2CCN(C(CNC(=O)CC(C)(C)C)c3ccc4c(c3)OCO4)CC2)cc1 (stereo not drawn),1,-16,-15,31*,-13,-38
O=C(NCc1ccccc1Cl)c1ccc2c(=O)n(CCCN3CCCC3=O)c(=S)[nH]c2c1,-1,-8,30*,1,-2,9
CCOc1ccc(-n2c(-c3ccc(Br)cc3)c[n+]3c2CCCCC3)cc1,1,3,2,30*,-12,-27
O=C(Nc1cccc(S(=O)(=O)N2CCCC2)c1)c1cc(S(=O)(=O)N2CCOCC2)ccc1F,5,4,-12,0,-2,-6
O=C(Nc1cc(C2CC2)nn1-c1ccccc1)c1ccc(F)cc1,0,-16,3,-3,-4,13
COc1ccc(-c2csc(N(CCCN(C)C)C(=O)c3ccccc3C)n2)cc1,3,16,-12,14,-9,-16
Cc1[nH][nH]c(=O)c1C=NCc1cccnc1,1,20,4,3,-4,5
CCOC(=O)C1CCCN(CCC(=O)Nc2ccccc2)C1 (stereo not drawn),0,19,-5,4,8,-5
O=C(CN1C(=O)C2C3C=CC(C3)C2C1=O)Nc1ccc(S(=O)(=O)N2CCCCC2)cc1 (stereo not drawn),3,21,-7,-8,-6,7
CC(C)Oc1ccc(OCCCN2CCCCCC2)cc1,0,7,-2,36*,-7,-20
SMILES,CHO-K1 Ca ag,M1 PAM parental,CHO-K1 Ca antag,M1 antag,CHRM1 agonist,M1 PAM
Cc1c(Cl)cccc1NC(=S)N(CCCN1CCOCC1)Cc1ccco1,1,-5,-9,48*,-6,-25
CCOC(=O)C1(C)CCCN(C(=O)c2cccc3ccccc23)C1 (stereo not drawn),0,-17,18,-15,-2,4
O=C(c1cc(COc2ccc(F)cc2Cl)on1)N1CCC(c2ccncc2)CC1,10,4,2,10,-5,-4
OCC#CCSc1nnc(-c2ccncc2)o1,-1,4,37*,7,-4,5
CCn1c(SCC(=O)Nc2ccc(OC)cc2OC)nc2nc3c(cc2c1=O)COC(C)(C)C3,2,1,-1,2,-5,0
O=C(CN1CCC(N2CCCCC2)CC1)N1CCCc2ccccc21,0,3,-1,4,-5,-1
CCOC(=O)C1CCCN(CCC(=O)Nc2cc(C)cc(C)c2)C1 (stereo not drawn),0,15,-13,5,21*,-6
COc1cc(Br)cc(Br)c1OCC(=O)N/N=C/c1c(C)n(C)n(-c2ccccc2)c1=O,3,14,-3,-6,-4,7
COc1cc(/C=C2/SC(=S)N(CC3CCCO3)C2=O)ccc1O (stereo not drawn),18*,5,15,19,14,-5
Cc1cc(N2CCN(c3cccc(C(F)(F)F)c3)CC2)n2nc(C)nc2n1,0,7,10,8,-1,31*
Cc1ccc(S(=O)(=O)NCCC(=O)Nc2ccc(C)cc2C(=O)c2ccccc2)cc1,0,18,-17,-9,-4,6
COC(=O)c1ccc(CSc2ccc3nnc(-c4cccc(F)c4)n3n2)o1,1,-7,12,38*,-11,-19
COc1cc(/C=C/C(=O)OC(C)C(=O)Nc2c(C)n(C)n(-c3ccccc3)c2=O)ccc1O (stereo not drawn),0,-5,5,-7,-2,6
CCN(CC)C(=O)C1=C(C)N(Cc2ccccc2)C(=O)C(CC(=O)NCC2CCCCC2)C1 (stereo not drawn),-1,-3,-14,18,-6,-10
COc1ccc(-c2csc(Nc3ccc(S(=O)(=O)Nc4cc(OC)nc(OC)n4)cc3)n2)cc1,0,14,1,-6,-7,11
Cc1ccc(C(=O)N(CC(C)C)c2nc3ccccc3s2)o1,1,11,-17,-7,-3,1
CC(=O)c1ccc(NS(=O)(=O)c2ccc(C(C)(C)C)cc2)cc1,7,3,-5,9,-3,-5
Cc1ccc(CNC(=O)CN(C(=O)C2(C)CC(=O)N=C3C=CC=CN32)c2ccccc2F)cc1 (stereo not drawn),1,18,-2,-6,-11,2
Cc1cccc(NS(=O)(=O)c2ccc(C(=O)NCC(c3ccccc3)N(C)C)cc2)c1C (stereo not drawn),14,-14,-1,27*,4,-19
COc1ccc(C(C)=O)cc1CN1C(=O)C(C)ON=C1c1cccc(C(F)(F)F)c1 (stereo not drawn),1,2,-11,-11,-5,4
COc1cc(C[C@@H]2C(=O)OC[C@H]2Cc2ccc(OC)c(OC)c2)ccc1O,12,5,4,50*,3,-24
